Compound activity: PubChem, National Center for Advancing Translational Sciences (NCATS)
TDP1 cell noCPT – qHTS for Inhibitors of human tyrosyl-DNA phosphodiesterase 1 (TDP1): qHTS in cells in absence of CPT | AID 686978, 2013 | actives 15% (n = 420,000) | Potency, µM (highest dose often 46.2 µM), for the others: top-dose activity change, negative = growth inhibition, most hits filed as inhibitors | DT40 Tdp1-/- hTDP1 cells, no CPT, ATP luminescence, 48 h; further: potency means the concentration at half of the fitted maximal effect; nearly all actives have a fitted effect of over 55% in size
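Luminescent ATP content (CellTiter-Glo) served as the growth readout. Knockout chicken DT40 cells expressing human TDP1 were exposed to compounds without camptothecin for a minimum 48 hr at 37 °C.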
HT1080 IDH1KD tx – HT-1080 IDH1 knockdown cell toxicity (counter line) | HT-1080 IDH1 knockdown viability, ATP luminescence, 48 h | Potency, µM (series often up to 46.1 µM), without a hit: top-dose activity, negative = toxicity, actives largely listed as cytotoxic | actives 2% (n = 360,000) | AID 686971;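 further: potency means the concentration at half of the fitted maximal effect; 0% = DMSO wells and -100% = cell-free medium wells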
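Cytotoxicity counter-line: IDH1KD HT-1080, 48 h, CellTiter-Glo. Curves classed by r2, magnitude and activity.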
HT1080NT lethal – kills 2HG-producing HT-1080-NT fibrosarcoma cells; actives 1.6% (n = 360,000); HT-1080-NT fibrosarcoma viability, CellTiter-Glo ATP luminescence, 48 h; AID 686970; Potency, µM (doses to about 46.1 µM), without a hit: at the top dose activity, negative = less viability, actives largely listed as cytotoxic;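 further: NT is the 2HG producing partner of a matched IDH1 knockdown line; potency means the concentration at half of the fitted maximal effect; 0% = DMSO-treated cells and -100% = media-only wells without cells; nearly all actives have a fitted effect of over 55% in size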
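Read-out is CellTiter-Glo luminescence after 10 minutes at room temperature, following 48 hours' compound treatment of HT-1080-NT cells (750 cells/well, RPMI, 5% FBS, 37 degrees C).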
TDP1 cell CPT – growth inhibition of DT40 Tdp1-/-;hTDP1 cells with camptothecin (screen for TDP1 inhibitors) | chicken DT40 Tdp1-/-;hTDP1 cells + 20 nM CPT, ATP luminescence, 48 h | Potency, µM (top dose mostly 46.2 µM), for the others: at the top dose activity change, negative = growth inhibition, usual class: inhibitors | actives 12% (n = 420,000) | AID 686979; further: potency means the concentration at half of the fitted maximal effect; nearly all actives have a fitted effect of over 55% in size
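Chicken DT40 Tdp1-/- cells complemented with human TDP1, 400 cells/well, exposed to compounds plus 20 nM camptothecin for at least 48 h at 37 C; viability read as ATP content by CellTiter-Glo luminescence.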
12-LOX inh – ALOX12 (human) lipoxygenase inhibition | purified 12hLO, xylenol orange hydroperoxide absorbance | Potency, µM (titrated, usually from 108 µM), for inactives: top-dose activity change, negative = inhibition, actives largely listed as inhibitors | actives 1.1% (n = 580,000); further: potency means the concentration at half of the fitted maximal effect
Target sequence (P18054 whole entry, looked up): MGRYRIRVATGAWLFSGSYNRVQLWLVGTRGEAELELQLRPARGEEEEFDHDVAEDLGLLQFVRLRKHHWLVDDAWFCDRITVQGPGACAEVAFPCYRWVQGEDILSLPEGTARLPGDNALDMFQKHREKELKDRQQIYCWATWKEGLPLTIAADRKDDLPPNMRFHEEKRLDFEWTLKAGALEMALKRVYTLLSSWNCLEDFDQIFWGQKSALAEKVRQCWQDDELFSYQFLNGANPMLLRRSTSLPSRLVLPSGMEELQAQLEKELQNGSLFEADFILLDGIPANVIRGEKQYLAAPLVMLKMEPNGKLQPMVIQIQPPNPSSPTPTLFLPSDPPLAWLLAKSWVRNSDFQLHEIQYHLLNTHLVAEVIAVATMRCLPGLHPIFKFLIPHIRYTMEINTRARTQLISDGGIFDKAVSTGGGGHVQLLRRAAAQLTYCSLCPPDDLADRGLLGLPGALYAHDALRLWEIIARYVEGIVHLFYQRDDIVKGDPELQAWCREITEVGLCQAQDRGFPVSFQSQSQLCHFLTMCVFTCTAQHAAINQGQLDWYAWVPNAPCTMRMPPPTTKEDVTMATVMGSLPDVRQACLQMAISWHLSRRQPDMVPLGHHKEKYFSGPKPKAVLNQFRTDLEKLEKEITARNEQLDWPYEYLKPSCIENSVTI
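Purified human 12hLO (150 nM final) in 25 mM Hepes, 0.01% Triton X-100, pH 7.0 was preincubated 15 min at room temperature with compound. Then 40 uM arachidonic acid was added, 30 min. Hydroperoxide was read by Fe-XO absorbance ratio 573/405 nm.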
IL1B secr inh – blocks inflammasome-driven IL-1 beta release; THP-1 LPS/ATP IL-1B secretion, AlphaLISA, 16 h; hits give low values; activity change, % at 57.5 µM; actives 4.7% (n = 360,000); in the data active means activity change below about -50%; inconclusive means mostly about -30% to -49%
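THP-1 cells pretreated 1 hr with compounds (up to 57.5 uM final), then stimulated with LPS (250 ng/mL final) plus ATP (1.25 mM final); secreted IL-1B measured by AlphaLISA after 16 hr, decreased signal indicating inhibition.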
* hit, by the source's call; i = inactive; ? = inconclusive; nt = no result shown; [ ] = another dose, or the depositor's remark. The entries come from a sample that favours hits as a whole. Unless noted, the call rests on the fitted dose curve; in most records, active means well fitted curve in the direction sought with a large enough effect; inconclusive means small, poorly fitted or top-dose-only effect, or another doubt; inactive means no such curve, though single readings can be large; an effect the other way counts as inactive or inconclusive. Unless noted, on the % scale 0 is the no-effect control and ±100 the full control effect.

SMILES	TDP1 cell noCPT	HT1080 IDH1KD tx	HT1080NT lethal	TDP1 cell CPT	12-LOX inh	IL1B secr inh
COc1ccc(NC(=O)c2cc(-c3ccc(OC)c(OC)c3)nc3ccccc23)c(OC)c1	16µM*	-28%	-6%	29µM*	-3%	6
Cc1cc(C)nc(N/N=C/c2ccccc2OCc2cccc(Br)c2)n1	18µM*	?	?	?	12%	-62*
O=C1NC[C@H](Cc2ccccc2)N(C[C@H]2CCCN2C[C@H](Cc2ccccc2)N2C[C@H](Cc3ccc(O)cc3)N(CC3CCCCCC3)C(=O)C2=O)C1=O	?	?	?	?	?	0
O=C1/C(=C/c2ccco2)SC(=S)N1CC1CCCO1 (stereo not drawn)	-6%	14%	-1%	3%	?	nt
Cc1nnc([C@@H]2CC(F)(F)CN2C(=O)c2nn(C)c3ccccc23)o1	nt	nt	nt	nt	60%	nt
COCCCNC(=S)NNC(=O)Cn1nc(C)c(Br)c1C	-4%	17%	15%	2%	-2%	18
Cc1cccn2c(=O)c(C=O)c(N3CCSCC3)nc12	-17%	-3%	-6%	-27%	0%	-50*
CCN(CC)CCNC(=O)c1nc2c3c4c(sc3nc(C)n2n1)CCC4	nt	nt	nt	nt	7%	nt
CC(NC1CCN(Cc2ccccc2)CC1)c1ccc(F)cc1 (stereo not drawn)	?	-23%	-21%	?	?	?
Cc1ccsc1C(=O)N1CCN(C(=O)c2nnn3c2COC(c2ccc(Cl)cc2)C3)CC1 (stereo not drawn)	nt	nt	nt	nt	14%	nt
Cc1ccc(S(=O)(=O)N2[C@H](CC(=O)OCc3ccccc3)OC[C@@H]2C(C)C)cc1	23µM*	-16%	-21%	21µM*	3%	-22
CN1CCCC1c1nc(C2CN(C(=O)CCc3nc4ccccc4s3)C2)no1 (stereo not drawn)	nt	nt	nt	nt	15%	nt
COc1cccc(N2C(=O)NC(=NC3CCCCC3)C23CCN(CCC(C)C)C3)c1 (stereo not drawn)	nt	nt	nt	nt	6%[6.33 µM]	nt
O=c1c(Cl)c(Cl)cnn1Cc1ccccc1Cl	1µM*	18µM*	?	2.6µM*	-20%	-100*
O=C(COc1cc(O)c2c(=O)cc(-c3ccccc3)oc2c1)NCCOCCO	nt	nt	nt	nt	0%	nt
O=C(NC(=S)Nc1ccccc1Br)C1CCCCC1	16µM*	7%	0%	18µM*	?	21
COc1ccc2nc([C@H]3CCN(CC(C)C)C3)[nH]c2c1	nt	nt	nt	nt	36%[176 µM]	nt
COC(=O)c1nc2ccccc2nc1N1CCN(Cc2ccccc2)CC1	nt	nt	nt	nt	-5%	nt
CCOc1ccc(Cl)cc1-c1cc(C(=O)NC2CCCCC2)[nH]n1	16µM*	0%	?	18µM*	-9%	-10
Cc1cccc(NCc2ccc(O)c3ncccc23)c1C	15µM*	?	-23%	?	5.6µM*	23
N#C/C(=N/Nc1ccc([N+](=O)[O-])cc1)C(=N)N1CCCCC1	-1%	-13%	-3%	-18%	?	-20
COc1ccnc(Oc2ccc(F)cc2)c1C(=O)N/C=N/OCc1ccc(F)cc1Cl	?	-14%	3%	?	0%[57.4 µM]	-64*
COc1ccc(C(=O)N2CCc3cc(OC)c(OC)cc3C2COc2ccccc2OC)cc1 (stereo not drawn)	29µM*	nt	nt	16µM*	-12%	nt
CSc1nnc2c3ccccc3n(Cc3ccccc3)c2n1	?	-3%[9.24 µM]	-2%	?	21%	-15
CCn1nnnc1SCC(=O)Nc1ccc2c(c1)OCCO2	-11%	5%	15%	5%	1%	11
SMILES	TDP1 cell noCPT	HT1080 IDH1KD tx	HT1080NT lethal	TDP1 cell CPT	12-LOX inh	IL1B secr inh
COC(=O)CSc1ncn(-c2nc(NC(C)C)nc(N(C)C)n2)n1	nt	nt	nt	nt	12%	nt
COc1ccc(CCNC(=O)c2cnn(-c3cccc(C)c3)c2C2CCN(C(=O)OC(C)(C)C)CC2)cc1OC	15µM*	nt	nt	?	-22%	nt
Cc1noc(/C=C/c2cccs2)c1S(=O)(=O)N1CCC(C(=O)Nc2ccc(F)c(Cl)c2)CC1	15µM*	nt	nt	13µM*	?	nt
CC1=C(C(=O)N(C)C)C(c2ccc(Cl)cc2)N2C(CC(=O)NCC3CCCO3)=CSC2=N1 (stereo not drawn)	nt	nt	nt	nt	30%	nt
COC(=O)c1ccc(-c2ccc(C(=O)O)cc2)cc1	nt	nt	nt	nt	-3%	nt
COc1ccc(/C=C2\SC(=S)N(CCCC(=O)N3CCOCC3)C2=O)cc1	?	-15%	-6%	?	45µM*	-10
CCCN(CC#N)CC(=O)NC(=O)NC1CC1	nt	nt	nt	nt	-47%	nt
COCCCNC(=O)/C(C#N)=C/c1c(N2CCN(c3ccccc3)CC2)nc2c(C)cccn2c1=O	16µM*	-10%	-3%	?	-123%	-7
Cc1ccc(CNC(=O)Cn2c(SCC(=O)Nc3ccc(F)cc3)nc3ccccc32)cc1	?	nt	nt	?	-21%	nt
COc1nc(OCC#N)nc(N2CCOCC2)n1	nt	nt	nt	nt	4%	nt
COC(=O)N1CCC2(CC1)CCN(C(c1ccccc1)c1ccccc1)CC2	?	nt	nt	-6%	-2%[57.4 µM]	nt
O=C(C1CC1)N1CCCC1c1noc(COc2ccc(F)cc2)n1 (stereo not drawn)	nt	nt	nt	nt	-1%	nt
Cn1c(=O)c2c(ncn2CCNC2=NCCCC2)n(C)c1=O	nt	nt	nt	nt	-42%	nt
CN1OC[C@@H]2CN(C(=O)CCc3ccccc3)[C@H](c3cccc(Oc4ccccc4)c3)C[C@@H]21	?	-4%	-1%	?	-13%	-13
CCCn1c(CN(Cc2ccccc2)Cc2ccccc2)nc2c1c(=O)n(C)c(=O)n2C	15µM*	-1%	-5%	23µM*	-13%	-15
